In PubChem BioAssay (NCI) one finds growth data, which are given here for eight compounds.

The structures appear in SMILES notation. This is part of a sample that, as a whole, favours compounds with a hit. Of some 83,000 tested, about 20% had one in any assay.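 Each cell line was grown in a 96-well plate and treated with one concentration of compound for 48 hours. Values below 10 were considered active.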 Values without a mark were called inactive. The source made the active and inactive calls.

Test systems include SK-MEL-2 melanoma; EKVX NSCLC; SN12C renal; UO-31 renal; TK-10 renal; ACHN renal; CAKI-1 renal; A498 renal; CCRF-CEM leukemia; RPMI-8226 leukemia; OVCAR-8 ovarian; OVCAR-5 ovarian; OVCAR-4 ovarian; SK-OV-3 ovarian; IGROV1 ovarian; OVCAR-3 ovarian; HS 578T breast; NCI/ADR-RES ovarian; MOLT-4 leukemia; SR leukemia.
Common to all, as to assay: NCI-60 one-dose screen, 48 h (100 = growth as untreated, 0 = no growth, -100 = all killed)
What all share (settings): 10 µM unless noted

Regarding `C=C1c2c(C)nn(-c3ccc(N)cc3)c2N(C)C23CC1C1(C)c4c(C)nn(-c5ccc(N)cc5)c4N(C)C(C)(CC12)C3` (stereo unspecified), the growth with SK-MEL-2 melanoma is 79.2%; in the assay with EKVX NSCLC it was 52.3%; in the assay with SN12C renal, 89.5%; with UO-31 renal, 51%; in the assay with TK-10 renal it was 76.2%; in the assay with ACHN renal, 58.9%. Besides, the growth was 76.6% with CAKI-1 renal; 89.4% in the assay on A498 renal; 47.8% in the assay with CCRF-CEM leukemia; 40.9% in the assay with RPMI-8226 leukemia; 71% in the assay with OVCAR-8 ovarian; 101% in the assay on OVCAR-5 ovarian. The growth with OVCAR-4 ovarian was 70.7%; with SK-OV-3 ovarian, 70.6%; with IGROV1 ovarian it was 100%; in the assay with OVCAR-3 ovarian, 78.4%; in the assay on HS 578T breast, 90.6%; with NCI/ADR-RES ovarian, 78.8%.

As to `C[N+](C)(C)CCOC(OCC[N+](C)(C)C)(c1ccccc1)c1ccccc1`, the growth in the assay with SK-MEL-2 melanoma was 99.4%; with EKVX NSCLC it was 111%; in the assay with SN12C renal it was 99.9%; with UO-31 renal, 89.1%; in the assay with TK-10 renal it was 109%; with ACHN renal, 97.6%. Also, the growth in the assay with CAKI-1 renal was 101%; in the assay with A498 renal it was 113%; in the assay on MOLT-4 leukemia, 102%; in the assay with SR leukemia it was 89.5%; in the assay on RPMI-8226 leukemia, 106%; with OVCAR-8 ovarian, 105%. Moreover, the growth in the assay with OVCAR-5 ovarian is 104%; in the assay on OVCAR-4 ovarian, 107%; in the assay with SK-OV-3 ovarian it was 103%; in the assay with IGROV1 ovarian, 124%; with HS 578T breast, 115%; in the assay on NCI/ADR-RES ovarian it was 97.9%.

For `C=C1c2c(C)nn(-c3ccc(NC(C)=O)cc3)c2N(C)C23CC1C1(C)c4c(C)nn(-c5ccc(NC(C)=O)cc5)c4N(C)C(C)(CC12)C3` (stereo unspecified), the growth in the assay with SK-MEL-2 melanoma was 36.6%; in the assay on EKVX NSCLC, 24.9%; with SN12C renal, 45.6%; in the assay on UO-31 renal, 24.2%; with TK-10 renal, 37.3%; in the assay on ACHN renal, 19.4%. Also, the growth in the assay on CAKI-1 renal is 32.8%; with A498 renal, 60.3%; in the assay on CCRF-CEM leukemia, 8.28% (active); in the assay on RPMI-8226 leukemia it was -50.5% (active); in the assay with OVCAR-8 ovarian it was 40.8%; in the assay on OVCAR-5 ovarian, 78.1%. Also, the growth in the assay on OVCAR-4 ovarian was 35%; in the assay with SK-OV-3 ovarian, 48.5%; in the assay with OVCAR-3 ovarian it was 34.3%; in the assay with HS 578T breast it was 62.6%; in the assay with NCI/ADR-RES ovarian, 43.4%.

Regarding `Cn1c(NCCc2ccc(O)c(O)c2)nc2c1c(=O)n(Cc1ccc(Cl)cc1)c(=O)n2C`, the growth in the assay with SK-MEL-2 melanoma is 95%; in the assay with EKVX NSCLC it was 84.8%; in the assay with SN12C renal, 82.7%; in the assay on UO-31 renal, 29.8%; in the assay with TK-10 renal, 69.9%; with ACHN renal it was 39.5%. Besides, the growth is 38.7% in the assay with CAKI-1 renal; 86.2% with A498 renal; 12.8% in the assay with CCRF-CEM leukemia; 37.9% in the assay on RPMI-8226 leukemia; 87.6% in the assay with OVCAR-8 ovarian; 94.9% in the assay with OVCAR-5 ovarian. The growth is 59.8% in the assay on OVCAR-4 ovarian; 82.3% in the assay on SK-OV-3 ovarian; 61.9% in the assay on IGROV1 ovarian; 62.6% with OVCAR-3 ovarian; 77% with HS 578T breast; 88.5% in the assay on NCI/ADR-RES ovarian.

Consider `COc1ccc(-c2nc3ccccn3c2/C=C/C(=O)c2cc(OC)c(OC)c(OC)c2)cc1`, for which the growth with SK-MEL-2 melanoma was 52.6%; in the assay with EKVX NSCLC it was 90.4%; in the assay with SN12C renal, 54.8%; in the assay on UO-31 renal, 42.9%; with TK-10 renal it was 73.6%; in the assay with ACHN renal, 43.1%. The growth with CAKI-1 renal is 59.1%; with A498 renal, 55%; with MOLT-4 leukemia it was 61.6%; with SR leukemia, 18.8%; with RPMI-8226 leukemia, 29.8%; in the assay on OVCAR-8 ovarian it was 30.6%. In addition, the growth is 56.5% in the assay with OVCAR-4 ovarian, 62.8% in the assay on SK-OV-3 ovarian, 61.6% with IGROV1 ovarian and 51.2% in the assay on OVCAR-3 ovarian.

Regarding `C=C(CNCCc1ccc(O)cc1)[C@@H]1CC[C@]2(COC3CCCCO3)CC[C@]3(C)[C@H](CC[C@@H]4[C@@]5(C)CCC(NCCO)C(C)(C)[C@@H]5CC[C@]43C)[C@@H]12` (stereo partly specified), the growth with SK-MEL-2 melanoma is -81.3% (active); in the assay with EKVX NSCLC it was -77.5% (active); in the assay with SN12C renal, -92.2% (active); in the assay on UO-31 renal it was -97.3% (active); in the assay with TK-10 renal it was -89.7% (active); in the assay with ACHN renal it was -99.2% (active). Further, the growth was -92.1% (active) in the assay on CAKI-1 renal; -1.47% (active) in the assay on A498 renal; -51.1% (active) in the assay on CCRF-CEM leukemia; -56.8% (active) in the assay on RPMI-8226 leukemia; -85.1% (active) in the assay on OVCAR-8 ovarian; -93.1% (active) with OVCAR-5 ovarian. In addition, the growth with OVCAR-4 ovarian was -91.5% (active); in the assay with SK-OV-3 ovarian, -48.9% (active); in the assay on IGROV1 ovarian, -83.9% (active); in the assay on OVCAR-3 ovarian, -94.4% (active); in the assay on HS 578T breast, -51.5% (active); in the assay with NCI/ADR-RES ovarian, -79.3% (active).

For `Cn1cc(-c2ccc3ncc(-c4ccc(CC(=O)Nc5cc(C(C)(C)C)nn5C)cc4)cc3c2)cn1`, the growth with SK-MEL-2 melanoma was -9.17% [30 µM] (active); with EKVX NSCLC it was 27.1% [30 µM]; with SN12C renal, 16.6% [30 µM]; in the assay with UO-31 renal, 7.45% [30 µM] (active); with TK-10 renal, 40.6% [30 µM]; in the assay with ACHN renal it was 8.71% [30 µM] (active). For the same compound, the growth is 5.68% [30 µM] (active) with CAKI-1 renal; 11.4% [30 µM] with A498 renal; -22.1% [30 µM] (active) in the assay on MOLT-4 leukemia; 11.6% [30 µM] in the assay on SR leukemia; 3.22% [30 µM] (active) in the assay on OVCAR-8 ovarian; 46.2% [30 µM] in the assay with OVCAR-5 ovarian. Moreover, the growth with OVCAR-4 ovarian was -21.8% [30 µM] (active); in the assay with SK-OV-3 ovarian, 12.6% [30 µM]; in the assay with IGROV1 ovarian, 7.76% [30 µM] (active); with OVCAR-3 ovarian, 7.38% [30 µM] (active); in the assay with HS 578T breast, 27.8% [30 µM]; with NCI/ADR-RES ovarian, -8.5% [30 µM] (active).

`N=c1ccn2c(n1)OC1C(O)C(CO)OC12` (stereo unspecified): the growth with SK-MEL-2 melanoma was 46.5%; in the assay on EKVX NSCLC it was 85.5%; with SN12C renal, 34.9%; in the assay with UO-31 renal it was -3.93% (active); in the assay with TK-10 renal, 51.3%; in the assay on ACHN renal, -15.9% (active). For the same compound, the growth was -14.4% (active) with CAKI-1 renal; 74.7% in the assay on A498 renal; 108% in the assay on MOLT-4 leukemia; 181% in the assay on SR leukemia; 28.8% with OVCAR-8 ovarian; 71.2% with OVCAR-5 ovarian. Also, the growth is 52.4% with OVCAR-4 ovarian; 47% in the assay on SK-OV-3 ovarian; 12.6% with IGROV1 ovarian; 67.1% with OVCAR-3 ovarian; 85.2% in the assay with HS 578T breast; 31.8% in the assay on NCI/ADR-RES ovarian.
